Results: PubChem BioAssay (Tox21)
Records with an inconclusive call do not appear. The source made the active and inactive calls. Unless noted, the call rests on the fitted dose curve.

Tests used:
[1] = qHTS assay to identify small molecule agonists of the vitamin D receptor (VDR) signaling pathway - cell viability counter screen (AID 743224; active means well fitted curve in the direction sought with a large enough effect in the repeat runs; an effect the other way counts as inactive or inconclusive; further: series mostly up to about 63 µM; on the % scale 0 is the no-effect control and ±100 the full control effect; nearly all actives have a fitted effect of over 50% in size)
Procedure, shortened: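 Viability is measured in the same wells as the VDR-bla reporter assay: after 16 h compound treatment and 2 h substrate loading, CellTiter-Glo is added and luminescence read 30 min later.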

[2] = qHTS assay to identify small molecule agonists of the NFkB signaling pathway - cell viability counter screen (AID 1159515); further: series mostly up to about 61 µM; on the % scale 0 is the no-effect control and ±100 the full control effect; nearly all actives have a fitted effect of over 55% in size
Procedure, shortened: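 Multiplexed viability readout: after the 5 hr compound exposure and 1.5 hr FRET substrate step, CellTiter-Glo reagent went into the same NFkB-bla ME-180 wells; ATP luminescence was measured after 30 min at room temperature.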

[3] = qHTS assay to identify small molecule agonists of the endoplasmic reticulum stress response signaling pathway (AID 1159516; active means well fitted activation curve with a large enough effect in the signal ratio in the repeat runs, not every such curve was filed as active; the % refers to the signal ratio; further: on the % scale 0 is the no-effect control and ±100 the full control effect)
Procedure, shortened: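 Tox21 10K library screened in quantitative HTS format on ESRE-bla HeLa cells, a beta-lactamase reporter under ER stress response element control; 5 hr treatment, FRET read.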

[4] = qHTS assay to identify small molecule agonists of the endoplasmic reticulum stress response signaling pathway - cell viability counter screen (AID 1159517); further: series mostly up to about 61 µM; on the % scale 0 is the no-effect control and ±100 the full control effect; nearly all actives have a fitted effect of over 50% in size
Procedure, shortened: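 HeLa cells carrying an ESRE-driven beta-lactamase reporter receive compound for 5 hr at 37 C. Cell viability is then gauged with CellTiter-Glo by luminescence, 30 min at room temperature.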

[5] = qHTS assay to identify small molecule antagonists of the retinoid-related orphan receptor gamma (ROR-gamma) signaling pathway - cell viability counter screen (AID 1159520; active means well fitted curve in the direction sought with a large enough effect in the repeat runs; an effect the other way counts as inactive or inconclusive; further: on the % scale 0 is the no-effect control and ±100 the full control effect; nearly all actives have a fitted effect of over 50% in size)
Procedure, shortened: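 Cytotoxicity was read from cellular ATP (CellTiter-Glo luminescence) after 16 hr at 37 C with 1 uM doxycycline induction. The inducer was added 2 hr after compound transfer to Tet-on ROR gamma CHO cells.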

[6] = molecular target: Nuclear receptor ROR-gamma (Homo sapiens) (UniProt P51449); assay: qHTS assay to identify small molecule antagonists of the retinoid-related orphan receptor gamma (ROR-gamma) signaling pathway (AID 1159521; active means well fitted curve in the direction sought with a large enough effect in the repeat runs; an effect the other way counts as inactive or inconclusive;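 further: CHO cells with doxycycline inducible ROR-gamma driving an RORE luciferase reporter; top concentration of the series differs between compounds; on the % scale 0 is the no-effect control and ±100 the full control effect; nearly all actives have a fitted effect of over 50% in size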)
Procedure, shortened: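 CHO Tet-on RORγ, RORE-luc reporter. Cpd 2 h pre-incubation, then dox hyclate 1 uM final, 16 h, 37 C/5% CO2. ONE-Glo luminescence; decrease = antagonist.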

[7] = qHTS assay to identify small molecule agonists of the AP-1 signaling pathway - cell viability counter screen (AID 1159525); further: nearly all actives have a fitted effect of over 55% in size
Procedure, shortened: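 Luminescent ATP readout (Cell Titer Glo, 30 min RT), normalised to DMSO and tetra n-octyl ammonium bromide controls. Cells were ME-180 AP-1-bla in 0.5% dialyzed FBS Opti-MEM, with a 5 h, 37 °C compound exposure.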

[8] = qHTS assay to identify small molecule agonists of the AP-1 signaling pathway (AID 1159526); further: on the % scale 0 is the no-effect control and ±100 the full control effect
[9] = qHTS assay to identify small molecule antagonists of the vitamin D receptor (VDR) signaling pathway - cell viability counter screen (AID 743225; active means well fitted curve in the direction sought with a large enough effect in the repeat runs; an effect the other way counts as inactive or inconclusive)
Procedure, shortened: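 Read-out: CellTiter-Glo luminescence measured 30 min after reagent addition at room temperature. Cells were VDR-bla HEK 293T exposed 16 h at 37C, 5% CO2, to compound with 3 nM final calcitriol agonist.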

[10] = qHTS assay to identify small molecule agonists of the NFkB signaling pathway (AID 1159509; active means well fitted curve in the direction sought with a large enough effect in the signal ratio in the repeat runs, not every such curve was filed as active; the % refers to the signal ratio; further: series mostly up to about 61 µM; on the % scale 0 is the no-effect control and ±100 the full control effect)
Procedure, shortened: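 NFkB-bla ME-180 cells carry a beta-lactamase reporter under an NF-kB response element. They were plated overnight, then exposed to compounds for 5 h at 37 C. Read-out is LiveBLAzer FRET after 1.5 hr at room temperature (405 nm excitation; 460/530 nm emission).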

CCCCCCCCS(=O)(=O)Cl
inactive: Potency [1] | outcome [2] | outcome [3] | outcome [4] | outcome [5] | Potency [6] | Potency [7] | outcome [8]

O=c1cc(-c2ccccc2)oc2ccccc12
inactive: Potency [1] | Potency [9] | outcome [10] | outcome [3] | outcome [4] | outcome [5] | Potency [7] | outcome [8]

CCc1cccc2c(CCO)c[nH]c12
inactive: Potency [1] | Potency [9] | outcome [10] | outcome [3] | outcome [4] | outcome [5] | Potency [6] | Potency [7] | outcome [8]

COc1ccccc1OCC(O)CN1CCN(CC(=O)Nc2c(C)cccc2C)CC1 (centres undefined)
inactive: Potency [1] | Potency [9] | outcome [10] | outcome [3] | outcome [4] | Potency [6] | Potency [7] | outcome [8]

CC(=O)OCC(=O)[C@@]1(O)CC[C@H]2[C@@H]3CCC4=CC(=O)CC[C@]4(C)[C@H]3C(=O)C[C@@]21C
inactive: Potency [1] | Potency [9] | outcome [2] | outcome [3] | outcome [4] | outcome [5] | Potency [6] | Potency [7] | outcome [8]

C=CCCCCCCCCC=O
inactive: Potency [1] | Potency [9] | outcome [10] | outcome [3] | outcome [4] | outcome [5] | outcome [8]

N[C@H]1CN(c2c(F)cc3c(=O)c(C(=O)O)cn(C4C[C@H]4F)c3c2Cl)CC12CC2 (some centres undefined)
inactive: Potency [1] | Potency [9] | outcome [2] | outcome [3] | outcome [4] | outcome [5] | Potency [6] | Potency [7] | outcome [8]

CCOC(=O)[C@H](CCc1ccccc1)N[C@@H](C)C(=O)N1[C@H](C(=O)O)C[C@@H]2CCC[C@@H]21
inactive: Potency [9] | outcome [10] | outcome [3] | outcome [4] | Potency [6] | Potency [7] | outcome [8]

OC[C@]1(O)OC[C@@H](O)[C@H](O)[C@@H]1O
inactive: Potency [1] | Potency [9] | outcome [10] | outcome [3] | outcome [4] | outcome [5] | Potency [6] | Potency [7] | outcome [8]

CC(=O)CC(C)C
inactive: Potency [1] | Potency [9] | outcome [2] | outcome [3] | outcome [4] | outcome [5] | Potency [6] | Potency [7] | outcome [8]

Cn1c(N)c(N=O)c(=O)n(C)c1=O
inactive: Potency [1] | Potency [9] | outcome [3] | outcome [4] | outcome [5] | Potency [6] | Potency [7] | outcome [8]

C[N+](C)(C)CCCCCC[N+](C)(C)C
inactive: Potency [1] | Potency [9] | outcome [2] | outcome [3] | outcome [4] | outcome [5] | Potency [7] | outcome [8]

CCOC(=O)c1c(C)n(C)c2ccc(O)cc12
inactive: Potency [1] | Potency [9] | outcome [2] | outcome [3] | outcome [4] | outcome [5] | Potency [6] | outcome [8]

O=C[C@H](O)[C@@H](O)[C@H](O)[C@H](O)CO
inactive: Potency [1] | Potency [9] | outcome [3] | outcome [4] | outcome [5] | Potency [6] | outcome [8]

O=C(O)CNC(=O)c1ccc([N+](=O)[O-])cc1
inactive: Potency [9] | outcome [2] | outcome [3] | outcome [4] | outcome [5] | outcome [8]

CCCCCCCCCCCC
inactive: Potency [1] | Potency [9] | outcome [2] | outcome [3] | outcome [4] | outcome [5] | Potency [7] | outcome [8]

CCN1CCC[C@H]1CNC(=O)c1c(O)c(Cl)cc(Cl)c1OC
inactive: Potency [1] | Potency [9] | outcome [3] | outcome [4] | outcome [5] | Potency [7] | outcome [8]

CN1C(=O)N(C)C(O)C1O (centres undefined)
inactive: Potency [1] | Potency [9] | outcome [3] | outcome [4] | outcome [5] | Potency [6] | Potency [7] | outcome [8]

CCC(C)C1CCCCC1=O (centres undefined)
inactive: Potency [1] | Potency [9] | outcome [2] | outcome [3] | outcome [4] | Potency [6] | outcome [8]

CCOC(=O)c1ccc(C)cc1
inactive: Potency [1] | Potency [9] | outcome [3] | outcome [4] | Potency [6] | Potency [7] | outcome [8]

CCOC(=O)c1cccc(N)c1
inactive: Potency [1] | Potency [9] | outcome [2] | outcome [3] | outcome [4] | Potency [7] | outcome [8]

COC(=O)c1ccc(C)cc1C1=NC(C)(C(C)C)C(=O)N1 (centres undefined)
inactive: Potency [1] | Potency [9] | outcome [2] | outcome [3] | outcome [4] | Potency [6] | Potency [7] | outcome [8]

NC(CSCC(=O)O)C(=O)O (centres undefined)
inactive: Potency [1] | Potency [9] | outcome [2] | outcome [3] | outcome [4] | outcome [8]

CC(C)(c1ccc(O)cc1)c1ccc(O)cc1
inactive: Potency [1] | Potency [9] | outcome [2] | outcome [3] | outcome [4] | outcome [5] | Potency [7] | outcome [8]

O=C1OC(=O)C2CCCCC12 (centres undefined)
inactive: Potency [9] | outcome [2] | outcome [3] | outcome [4] | Potency [6] | Potency [7] | outcome [8]

CC/C=C\CC/C=C/C(OCC)OCC
inactive: Potency [1] | Potency [9] | outcome [2] | outcome [3] | outcome [4] | outcome [5] | Potency [7] | outcome [8]

CCN1CCC[C@H]1CNC(=O)c1cc(S(N)(=O)=O)ccc1OC
inactive: Potency [1] | Potency [9] | outcome [2] | outcome [3] | outcome [4] | Potency [6] | Potency [7] | outcome [8]

COC(=O)[C@@H](N)Cc1ccc(O)c(O)c1
inactive: Potency [1] | Potency [9] | outcome [2] | outcome [3] | outcome [4] | outcome [5] | Potency [6] | Potency [7] | outcome [8]

CC1(C)C(O)C(C)(C)C1O (centres undefined)
inactive: Potency [1] | Potency [9] | outcome [2] | outcome [3] | outcome [4] | Potency [6] | Potency [7] | outcome [8]

CC(=O)OC/C=C(\C)CC/C=C(\C)CCC=C(C)C
inactive: Potency [1] | Potency [9] | outcome [3] | outcome [4] | outcome [5] | Potency [6] | Potency [7] | outcome [8]

O=c1n(CCO)c(=O)n(CCO)c(=O)n1CCO
inactive: Potency [1] | Potency [9] | outcome [2] | outcome [3] | outcome [4] | outcome [5] | Potency [7] | outcome [8]

Cc1nc2c([nH]1)c(=O)n(C)c(=O)n2Cc1ccco1
inactive: Potency [1] | Potency [9] | outcome [2] | outcome [3] | outcome [4] | outcome [5] | Potency [7] | outcome [8]

CCCCCCCCCCCCCC=O
inactive: activity change, negative = cytotoxicity [1] -0.0946% [at 5.95 µM] | viability change, negative = cytotoxic [9] 5.28% [at 6.95 µM] | activity, negative = cytotoxic [2] 2.89% [at 6.95 µM] | activation [3] -3.51% [at 6.95 µM] | activity change, negative = cytotoxicity [4] 0.611% [at 6.95 µM] | activity, negative = cytotoxicity [5] 2.5% [at 8.39 µM] | activity change, negative = inhibition [6] 5.08% [at 8.39 µM] | viability change, negative = cytotoxic [7] -4.58% [at 6.97 µM] | activation [8] -1.06% [at 6.97 µM]

NC(=O)c1ccc([N+](=O)[O-])cc1
inactive: Potency [1] | Potency [9] | outcome [2] | outcome [3] | outcome [4] | Potency [6] | Potency [7] | outcome [8]

Cc1cnc(NS(=O)(=O)c2ccc(N)cc2)nc1
inactive: Potency [1] | Potency [9] | outcome [2] | outcome [3] | outcome [4] | outcome [5] | Potency [6] | Potency [7] | outcome [8]

CCN(CC)CCNC(=O)c1cc(S(C)(=O)=O)ccc1OC
inactive: Potency [1] | Potency [9] | outcome [2] | outcome [3] | outcome [4] | Potency [7] | outcome [8]

CCCCC(CC)COC(=O)c1ccccc1O (centres undefined)
inactive: Potency [1] | Potency [9] | outcome [2] | outcome [3] | outcome [4] | outcome [5] | Potency [6] | outcome [8]

COCCCOCCCOC
inactive: Potency [1] | Potency [9] | outcome [3] | outcome [4] | outcome [5] | Potency [6] | Potency [7] | outcome [8]

CCCCCOC(=O)CCCCC
inactive: Potency [1] | Potency [9] | outcome [3] | outcome [4] | outcome [5] | Potency [6] | Potency [7] | outcome [8]

CC/C=C\CC/C=C/CO
inactive: Potency [1] | Potency [9] | outcome [2] | outcome [3] | outcome [4] | Potency [6] | Potency [7] | outcome [8]

Cc1cccn2c(=O)c(-c3nnn[nH]3)cnc12
inactive: Potency [1] | Potency [9] | outcome [2] | outcome [3] | outcome [4] | activity, negative = cytotoxicity [5] 0.0857% [at 19 µM] | Potency [6] | viability change, negative = cytotoxic [7] -0.287% [at 15.8 µM] | outcome [8]

CCOC(=O)CC(C)=O
inactive: Potency [1] | Potency [9] | outcome [2] | outcome [3] | outcome [4] | outcome [5] | Potency [7] | outcome [8]

O=C1CCCC(=O)C1
inactive: Potency [1] | Potency [9] | outcome [3] | outcome [4] | outcome [5] | Potency [7] | outcome [8]

CCn1nc(C(=O)O)c(=O)c2cc3c(cc21)OCO3
inactive: Potency [1] | Potency [9] | outcome [2] | outcome [3] | outcome [4] | outcome [5] | Potency [7] | outcome [8]

CCOC(=O)CCC(C)=O
inactive: Potency [1] | Potency [9] | outcome [3] | outcome [4] | outcome [5] | Potency [6] | outcome [8]
